# Assay outcomes deposited in PubChem by The Scripps Research Institute Molecular Screening Center.
# M1 PAM parental: nonselective activator or artifact in parental CHO-K1 calcium assay; ATP EC20, Fluo-8 calcium fluorescence; 0% at ATP EC20, 100% at ATP max; activation, % at 3 µM; hit rate 0.02% among 360,000; AID 602247;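 active = activation above the run cutoff, the mean activation of all test compounds plus 3 SD, cut at about 40% in these data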;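 also: peak over basal fluorescence ratio in a 140 s read after ATP addition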
# M4 antag: blocks acetylcholine activation of human M4 receptor. P08173. CHO-hM4 cells, ACh EC80, Fluo-8 calcium fluorescence. inhibition, % at 3 µM. hit rate 0.73% among 360,000. AID 624125;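 active = inhibition above its plate's cutoff, the mean inhibition of sample wells plus 3 SD, cut at about 27% in these data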;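 also: 0% = acetylcholine EC80 with DMSO and 100% = DMSO without agonist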
# Target sequence (P08173 whole entry, looked up): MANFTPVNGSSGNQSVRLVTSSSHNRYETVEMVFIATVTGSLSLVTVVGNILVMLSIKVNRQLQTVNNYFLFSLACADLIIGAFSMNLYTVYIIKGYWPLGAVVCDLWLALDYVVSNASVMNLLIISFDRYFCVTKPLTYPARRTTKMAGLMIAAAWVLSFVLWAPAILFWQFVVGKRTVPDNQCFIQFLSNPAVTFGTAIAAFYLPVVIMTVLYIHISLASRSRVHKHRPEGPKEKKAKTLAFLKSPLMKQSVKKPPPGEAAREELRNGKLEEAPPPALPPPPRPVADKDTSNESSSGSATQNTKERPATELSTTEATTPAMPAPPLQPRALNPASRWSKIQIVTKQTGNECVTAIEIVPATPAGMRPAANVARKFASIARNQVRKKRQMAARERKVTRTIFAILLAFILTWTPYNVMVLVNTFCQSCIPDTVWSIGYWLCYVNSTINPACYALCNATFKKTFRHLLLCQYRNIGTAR
# M4 PAM: positive allosteric modulators of human muscarinic M4 receptor | P08173 | activation, % at 3 µM | hit rate 0.4% among 360,000 | CHO-K1 hM4/Gqi5, Fluo-8 calcium fluorescence, ACh EC20; 0% = ACh EC20, 100% = maximal ACh;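 active = activation above its plate's cutoff, the mean activation of sample wells plus 3 SD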
# M4 ag: agonists of human muscarinic M4 receptor (CHRM4); P08173; CHO-K1 hM4/Gqi5, Fluo-8 calcium fluorescence; vehicle 0%, full acetylcholine response 100%; activation, % at 3 µM; hit rate 0.14% among 360,000; AID 624127;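 active = activation above the run mean over all test wells plus 3 SD, cut at about 32% in these data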;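 also: peak over basal fluorescence ratio per well then scaled between controls; 0% = DMSO wells and 100% = acetylcholine at EC100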
# CHO-K1 Ca antag: M1 antagonist counterscreen hit in parental CHO-K1 cells | ATP-induced calcium, Fluo-8 fluorescence | inhibition, % at 3 µM | hit rate 0.6% among 360,000;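 active = inhibition above a per-plate cutoff, the plate's mean sample inhibition plus 3 SD, cut at about 24% in these data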;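 also: 0% = DMSO plus EC80 ATP and 100% = DMSO alone without ATP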
# CHO-K1 Ca ag: counter-screen for M1 agonists: effect in parental CHO-K1 cells; hit rate 0.48% among 360,000; Fluo-8 calcium fluorescence; scaled to maximal ATP response, vehicle zero; activation, % at 3 µM; in the data active = activation above about 15%;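 also: untransfected CHO-K1 host cells lacking M1 receptor as counterscreen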
# Starred values were filed as active, the others as inactive. In the library only some 2% were active in any assay of this set; here they are far more common.
SMILES,M1 PAM parental,M4 antag,M4 PAM,M4 ag,CHO-K1 Ca antag,CHO-K1 Ca ag
O=C(Nc1ccnn1C1CCN(C2CCCC2)CC1)c1ccccc1Cl,3.6,-3.7,4.2,2.5,-11.7,-0.1
CN1CCS/C1=C\C=C1/SC(=S)N(CC(=O)O)C1=O,7.0,8.3,-0.9,25.8,10.6,39.6*
CN(CCOC(=O)C1c2ccccc2Oc2ccccc21)C(C)(C)C,16.0,99.0*,-22.5,1.1,-12.4,0.5
COCCNc1ncnc2c1cnn2-c1ccc(Cl)cc1,-3.0,27.6*,12.7,5.7,2.0,1.1
CCc1ccc2c(c1)C(c1ccc([N+](=O)[O-])cc1)=NNC(c1ccc(C)cc1)=N2,15.9,4.8,-4.4,-0.9,10.6,18.2*
CCCCNc1c(-c2ccc(OC)c(SC3CCCCC3)c2)nc2ccc(C)cn12,-18.4,78.3*,-10.3,15.5,32.7*,8.2
CCC1NC(=O)c2cc(S(N)(=O)=O)c(Cl)cc2N1 (stereo not drawn),2.4,-7.3,7.7,1.2,4.2,0.7
CN(Cc1ccccc1)C(=O)c1cc(=O)[nH]c2ccccc12,7.5,1.4,-1.3,2.3,8.8,0.9
C=CCNC(=O)c1ccc(Cl)cc1Cl,22.0,-6.0,0.9,-0.2,-11.2,0.7
O=C1Nc2ccc(Cl)cc2/C1=C/C1CC=CCC1 (stereo not drawn),12.3,7.1,9.5,1.0,1.3,-0.1
CC(=O)c1ccc(OC(=O)c2ccc(Br)o2)cc1,-7.9,1.3,7.8,-0.3,7.2,0.2
Cc1ccc(S(=O)(=O)N2CCN(CCNC(=O)C(=O)NCc3ccccc3)CC2)cc1,15.5,-1.2,5.3,0.6,-8.9,0.5
Cc1ccc(Cn2c(SCCN3CCCCC3)nc3c2c(=O)n(C)c(=O)n3C)cc1,14.9,-1.8,-0.7,0.1,-8.3,0.1
COc1ccc(C(=O)NNC(=S)NC(=O)C(C)(C)C)cc1,-31.3,7.5,-29.7,87.6*,14.5,85.7*
O=C(N=Nc1c(O)[nH]c2ccccc12)c1cc(-c2ccc(F)cc2)n[nH]1,11.1,-1.9,-1.2,0.5,-13.5,0.4
CCOC(=O)C1CCCN(C(=O)c2ccc3oc(Cc4ccccc4)nc3c2)C1 (stereo not drawn),-0.9,-8.6,-2.6,4.0,3.7,3.7
Cc1ccc(C)c(S(=O)(=O)N2CCC(c3nc4c(nnn4Cc4ccc(F)cc4)c(=O)[nH]3)CC2)c1,5.2,49.0*,-21.7,-0.4,-0.1,0.4
O=C(NCCCN1CCOCC1)c1ccc2c(c1)N(Cc1c(F)cccc1Cl)C(=O)CS2,-12.9,58.2*,-20.4,1.5,-0.8,1.8
FC(F)(F)c1cc(-c2ccccc2)nc(N2CCOCC2)n1,10.6,-2.2,0.4,-0.1,-6.0,0.0
CCOCC(=O)Nc1ccccc1C(=O)O,17.8,-11.3,26.2*,5.5,-9.7,0.3
Cc1ccc2nc(NCc3ccco3)c(C=NCc3ccco3)c(=O)n2c1,-7.8,9.2,7.7,1.0,-20.1,-0.1
CCCCn1nnnc1C(c1ccnc2ccccc12)N1CCN(C/C=C/c2ccccc2)CC1 (stereo not drawn),-4.8,22.7,-14.0,1.4,-8.9,0.4
CC1Cn2c(nnc2-c2ccc(F)cc2)S1 (stereo not drawn),-3.2,-6.8,1.1,-1.0,25.6*,0.1
COc1ccc(-c2cc3c(=O)n(CC(=O)NCc4ccccc4F)ncn3n2)cc1,6.4,-5.5,-8.1,17.1,26.2*,3.5
Cc1cccc(NC(=O)CN2C(=O)c3ccccc3S2(=O)=O)n1,-30.4,2.8,-0.1,1.3,14.7,0.1
O=[N+]([O-])c1cc2c(c3cccnc13)COCO2,-13.0,5.7,-3.1,0.5,2.2,-0.4
COc1ccc(-[n+]2c(C)cc(/C=C3\Sc4ccccc4N3C)cc2C)cc1,-10.1,49.5*,-22.9,10.5,40.3*,20.7*
CCCCC(=O)Nc1cccc(NC(=O)c2ccc(Br)cc2)c1,15.3,3.4,-4.1,-0.5,-13.2,2.8
CCCn1c(SCC(=O)NCc2ccc(OC)cc2)n[nH]c1=O,11.7,-10.0,11.3,1.2,-13.3,1.1
